# According to publication PMC11062922 (Nature Chemical Biology, 2023):
# Like-named read-outs stand apart in the source and are kept apart here.
# Assays:
# [1] = tested on: AAK1; parameters: species or system human, MV4-11 + K-562 + COLO205 + SK-N-BE2 + OVCAR-8; conditions: read-out: apparent Kd, n = 1
# [2] = tested on: BMP2K; parameters: species or system human, MV4-11 + K-562 + COLO205 + SK-N-BE2 + OVCAR-8; conditions: read-out: apparent Kd, n = 1
# [3] = tested on: GSK3B; parameters: species or system human, MV4-11 + K-562 + COLO205 + SK-N-BE2 + OVCAR-8; conditions: read-out: apparent Kd, n = 1
# [4] = tested on: NUAK1; parameters: species or system human, MV4-11 + K-562 + COLO205 + SK-N-BE2 + OVCAR-8; conditions: read-out: apparent Kd; compound concentrations: 100 nM and 1000 nM (sheet 'Samples'), CATDS: 5.8980010573034099E-2; n = 1
# [5] = target: Q6ZSR9 (human, UniProt Q6ZSR9); parameters: species or system MV4-11 + K-562 + COLO205 + SK-N-BE2 + OVCAR-8; conditions: read-out: apparent Kd, n = 1
# [6] = tested on: CDKL5; parameters: species or system human, MV4-11 + K-562 + COLO205 + SK-N-BE2 + OVCAR-8; conditions: read-out: apparent Kd, n = 1
# [7] = tested on: CLK1; parameters: species or system human, MV4-11 + K-562 + COLO205 + SK-N-BE2 + OVCAR-8; conditions: read-out: apparent Kd, n = 1
# [8] = tested on: CLK4; parameters: species or system human, MV4-11 + K-562 + COLO205 + SK-N-BE2 + OVCAR-8; conditions: read-out: apparent Kd, n = 1
# [9] = tested on: CSNK2A1;CSNK2A3; parameters: species or system human, MV4-11 + K-562 + COLO205 + SK-N-BE2 + OVCAR-8; conditions: read-out: apparent Kd, n = 1
# [10] = tested on: CSNK2A2; parameters: species or system human, MV4-11 + K-562 + COLO205 + SK-N-BE2 + OVCAR-8; conditions: read-out: apparent Kd, n = 1
# [11] = tested on: FLT3; parameters: species or system human, MV4-11 + K-562 + COLO205 + SK-N-BE2 + OVCAR-8; conditions: read-out: apparent Kd, n = 1
# [12] = tested on: FLT4; parameters: species or system human, MV4-11 + K-562 + COLO205 + SK-N-BE2 + OVCAR-8; conditions: read-out: apparent Kd; compound concentrations: 100 nM and 1000 nM (sheet 'Samples'), CATDS: 2.0623462365067999E-2; n = 1
# [13] = tested on: GSK3A; parameters: species or system human, MV4-11 + K-562 + COLO205 + SK-N-BE2 + OVCAR-8; conditions: read-out: apparent Kd, n = 1
# [14] = tested on: MELK; parameters: species or system human, MV4-11 + K-562 + COLO205 + SK-N-BE2 + OVCAR-8; conditions: read-out: apparent Kd, n = 1
# [15] = tested on: MYLK3; parameters: species or system human, MV4-11 + K-562 + COLO205 + SK-N-BE2 + OVCAR-8; conditions: read-out: apparent Kd; compound concentrations: 100 nM and 1000 nM (sheet 'Samples'), CATDS: 0.127483608454634; n = 1
# [16] = tested on: PRKD2; parameters: species or system human, MV4-11 + K-562 + COLO205 + SK-N-BE2 + OVCAR-8; conditions: read-out: apparent Kd; compound concentrations: 100 nM and 1000 nM (sheet 'Samples'), CATDS: 1.78038958195245E-2; n = 1
# [17] = tested on: RET; parameters: species or system human, MV4-11 + K-562 + COLO205 + SK-N-BE2 + OVCAR-8; conditions: read-out: apparent Kd; compound concentrations: 100 nM and 1000 nM (sheet 'Samples'), CATDS: 1.8914319657445101E-2; n = 1
# [18] = tested on: DYRK1A; parameters: species or system human, MV4-11 + K-562 + COLO205 + SK-N-BE2 + OVCAR-8; conditions: read-out: apparent Kd, n = 1
# [19] = tested on: GAK; parameters: species or system human, MV4-11 + K-562 + COLO205 + SK-N-BE2 + OVCAR-8; conditions: read-out: apparent Kd; compound concentrations: 100 nM and 1000 nM (sheet 'Samples'), CATDS: 6.92626012786898E-2; n = 1
# [20] = compound concentrations:100 nM and 1000 nM (sheet 'Samples')
# Chain of Q6ZSR9 (Q6ZSR9 whole entry, looked up): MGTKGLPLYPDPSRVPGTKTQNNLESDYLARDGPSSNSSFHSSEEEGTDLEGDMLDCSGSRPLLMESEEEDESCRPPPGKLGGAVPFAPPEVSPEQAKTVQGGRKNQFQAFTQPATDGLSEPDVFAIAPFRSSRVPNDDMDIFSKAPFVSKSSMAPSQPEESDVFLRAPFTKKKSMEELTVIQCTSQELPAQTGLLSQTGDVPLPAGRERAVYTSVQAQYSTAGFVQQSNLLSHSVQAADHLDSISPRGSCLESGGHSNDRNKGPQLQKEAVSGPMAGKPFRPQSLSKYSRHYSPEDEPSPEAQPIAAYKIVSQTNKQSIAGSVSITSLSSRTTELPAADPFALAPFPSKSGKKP
structure (smiles),measurement,setting,value
CC(C)N1CC(=O)N(C)c2cnc(Nc3cccc(S(=O)(=O)CCN4CCOCC4)c3)nc21 [BI00009348],potency estimated from few doses,"[1]; compound concentrations: 100 nM and 1000 nM (sheet 'Samples'), CATDS: 7.4673370536537498E-2",0.662 µM
same,potency estimated from few doses,"[2]; compound concentrations: 100 nM and 1000 nM (sheet 'Samples'), CATDS: 7.1051362969771797E-2",0.736 µM
same,potency estimated from few doses,"[3]; compound concentrations: 100 nM and 1000 nM (sheet 'Samples'), CATDS: 6.9045357407431895E-2",0.783 µM
same,potency estimated from few doses,[4],1.14 µM
same,potency estimated from few doses,"[5]; compound concentrations: 100 nM and 1000 nM (sheet 'Samples'), CATDS: 6.16877896582032E-2",1.02 µM
NS(=O)(=O)c1ccc(NC=C2C(=O)Nc3ccc4ncsc4c32)cc1 [GW589933X],potency estimated from few doses,"[1]; compound concentrations: 100 nM and 1000 nM (sheet 'Samples'), CATDS: 2.8569630231133399E-2",0.376 µM
same,potency estimated from few doses,"[2]; compound concentrations: 100 nM and 1000 nM (sheet 'Samples'), CATDS: 4.4159404649836601E-2",0.151 µM
same,potency estimated from few doses,"[6]; compound concentrations: 100 nM and 1000 nM (sheet 'Samples'), CATDS: 7.9596409580243901E-2",0.0524 µM
same,potency estimated from few doses,"[7]; compound concentrations: 100 nM and 1000 nM (sheet 'Samples'), CATDS: 1.74105303489548E-2",1.59 µM
same,potency estimated from few doses,"[8]; compound concentrations: 100 nM and 1000 nM (sheet 'Samples'), CATDS: 2.0435296344387299E-2",0.913 µM
same,potency estimated from few doses,"[9]; compound concentrations: 100 nM and 1000 nM (sheet 'Samples'), CATDS: 2.5198594058055201E-2",0.51 µM
same,potency estimated from few doses,"[10]; compound concentrations: 100 nM and 1000 nM (sheet 'Samples'), CATDS: 3.3899738232558103E-2",0.257 µM
same,potency estimated from few doses,"[11]; compound concentrations: 100 nM and 1000 nM (sheet 'Samples'), CATDS: 2.3969492803236899E-2",0.581 µM
same,potency estimated from few doses,[12],0.888 µM
same,potency estimated from few doses,"[13]; compound concentrations: 100 nM and 1000 nM (sheet 'Samples'), CATDS: 1.8552119857048799E-2",1.25 µM
same,potency estimated from few doses,"[14]; compound concentrations: 100 nM and 1000 nM (sheet 'Samples'), CATDS: 1.7288492944947598E-2",1.63 µM
same,potency estimated from few doses,[15],0.0237 µM
same,potency estimated from few doses,[16],1.46 µM
same,potency estimated from few doses,"[5]; compound concentrations: 100 nM and 1000 nM (sheet 'Samples'), CATDS: 4.56646208861472E-2",0.141 µM
same,potency estimated from few doses,[17],1.17 µM
Cn1cc(C=C2C(=O)Nc3cccnc32)c2ccccc21 [GW441756X],potency estimated from few doses,"[1]; compound concentrations: 100 nM and 1000 nM (sheet 'Samples'), CATDS: 0.22645425815754",1.25 µM
same,potency estimated from few doses,"[2]; compound concentrations: 100 nM and 1000 nM (sheet 'Samples'), CATDS: 0.330795354292378",0.609 µM
same,potency estimated from few doses,"[5]; compound concentrations: 100 nM and 1000 nM (sheet 'Samples'), CATDS: 0.24113419116187701",1.09 µM
O=C1N=C(NCCc2ccccc2Cl)S/C1=C\c1ccc2ncccc2c1 [RO4498484-000],potency estimated from few doses,"[1]; compound concentrations: 100 nM and 1000 nM (sheet 'Samples'), CATDS: 7.0672381673146406E-2",1 µM
same,potency estimated from few doses,"[6]; compound concentrations: 100 nM and 1000 nM (sheet 'Samples'), CATDS: 6.1493092563951302E-2",1.6 µM
same,potency estimated from few doses,"[7]; compound concentrations: 100 nM and 1000 nM (sheet 'Samples'), CATDS: 0.163722912511999",0.151 µM
same,potency estimated from few doses,"[8]; compound concentrations: 100 nM and 1000 nM (sheet 'Samples'), CATDS: 0.193469538942661",0.114 µM
same,potency estimated from few doses,"[9]; compound concentrations: 100 nM and 1000 nM (sheet 'Samples'), CATDS: 0.166165421111277",0.147 µM
same,potency estimated from few doses,"[10]; compound concentrations: 100 nM and 1000 nM (sheet 'Samples'), CATDS: 0.20425555691522501",0.105 µM
same,potency estimated from few doses,"[18]; compound concentrations: 100 nM and 1000 nM (sheet 'Samples'), CATDS: 8.1161352179904903E-2",0.673 µM
same,potency estimated from few doses,"[11]; compound concentrations: 100 nM and 1000 nM (sheet 'Samples'), CATDS: 6.2849399961882796E-2",1.47 µM
same,potency estimated from few doses,[19],1.06 µM
same,potency estimated from few doses,"[5]; compound concentrations: 100 nM and 1000 nM (sheet 'Samples'), CATDS: 7.2207205601376195E-2",0.937 µM
CC(C)(CO)CNC(=O)c1ccc2c(c1)/C(=N/Nc1ccc(S(N)(=O)=O)cc1)C(=O)N2 [GW301784X],potency estimated from few doses,[1]; [20],1.82 µM
same,potency estimated from few doses,[2]; [20],1.84 µM
same,potency estimated from few doses,[6]; [20],0.172 µM
same,potency estimated from few doses,[7]; [20],0.878 µM
same,potency estimated from few doses,[8]; [20],0.612 µM
same,potency estimated from few doses,[9]; [20],0.12 µM
same,potency estimated from few doses,[10]; [20],0.0643 µM
same,potency estimated from few doses,[5]; [20],1.6 µM
Nc1nc(-c2ccc3c(N)n[nH]c3c2)cc(N2CCCC(NC(=O)c3ccccc3)C2)n1 (stereo not shown) [GSK2286775B],potency estimated from few doses,[1]; [20],0.826 µM
same,potency estimated from few doses,[5]; [20],0.821 µM
Cl.Cl.NCC(NCc1ccc(-c2ccnc3[nH]ccc23)s1)c1ccccc1.NCC(NCc1ccc(-c2ccnc3[nH]ccc23)s1)c1ccccc1 (stereo not shown) [GSK1321565A],potency estimated from few doses,[1]; [20],0.82 µM
same,potency estimated from few doses,[2]; [20],0.982 µM
same,potency estimated from few doses,[5]; [20],0.942 µM
CCn1c(-c2nonc2N)nc2cncc(Br)c21 [SB-738004],potency estimated from few doses,[1]; [20],0.517 µM
same,potency estimated from few doses,[7]; [20],1.42 µM
same,potency estimated from few doses,[8]; [20],0.505 µM
same,potency estimated from few doses,[18]; [20],0.717 µM
same,potency estimated from few doses,[11]; [20],1.19 µM
same,potency estimated from few doses,[13]; [20],0.445 µM
same,potency estimated from few doses,[3]; [20],0.724 µM
same,potency estimated from few doses,[14]; [20],1.66 µM
same,potency estimated from few doses,[5]; [20],0.369 µM
